Test results from PubChem BioAssay AID2563 (Broad Institute, 2010).
Screen size: about 290,000 compounds; about 800 (0.28%) were called active.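 How the source made its calls: active means fall in fluorescence gain of 50% or more versus controls, with final raw signal at or below 3038400; inconclusive means same 50% fall but final raw signal above 3038400; inactive means fall in fluorescence gain under 50%.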 The sample as a whole holds a higher share of actives than the screen did.

Molecular target: CAAX prenyl protease 2 (Saccharomyces cerevisiae (strain ATCC 204508 / S288c)) (UniProt Q03530)
Assay: yeast Rce1p protease inhibitors, primary screen, biochemical, fluorescence, cell-free homogeneous (AID 2563)
Settings: yeast membranes, quenched prenylated peptide cleavage fluorescence

Chain of CAAX prenyl protease 2 (Saccharomyces cerevisiae (strain ATCC 204508 / S288c)) (Q03530 whole entry, looked up): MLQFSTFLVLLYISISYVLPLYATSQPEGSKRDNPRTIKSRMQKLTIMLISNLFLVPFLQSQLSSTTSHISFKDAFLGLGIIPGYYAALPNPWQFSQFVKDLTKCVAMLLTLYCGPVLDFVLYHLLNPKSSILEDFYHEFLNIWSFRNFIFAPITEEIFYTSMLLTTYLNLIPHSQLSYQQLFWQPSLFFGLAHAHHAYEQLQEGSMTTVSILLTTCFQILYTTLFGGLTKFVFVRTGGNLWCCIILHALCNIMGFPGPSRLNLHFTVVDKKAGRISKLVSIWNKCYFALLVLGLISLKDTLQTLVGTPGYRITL

Row | SMILES | outcome
1 | O=C(Nc1ccc(N2CCCCC2)cc1)c1cc(S(=O)(=O)N2CCOCC2)ccc1F | inactive
2 | CN1c2ccc(C=O)c3c(C=O)ccc(c23)N(C)C1(C)C | active
3 | CCOc1ccc(S(=O)(=O)NCCC(=O)NCC(C)(C)N2CCOCC2)cc1 | inactive
4 | CC(=O)Nc1ccc(NC(=O)CSc2nnnn2C2CCCCC2)cc1 | inactive
5 | COc1ccc(Cl)cc1NS(=O)(=O)c1cccc(C(=O)NC2CCC(O)CC2)c1 (centres undefined) | inactive
6 | Cc1ccc(NC(=O)C2CC(=O)N(c3ccc4c(c3)OCCO4)C2)cc1S(=O)(=O)N1CCCCCC1 (centres undefined) | inactive
7 | O=C(CCNC(=O)c1ccc(Br)cc1)NCCCc1ccccc1 | inactive
8 | CN(CC(=O)NNC(=O)CNC(=O)c1ccccc1Cl)S(=O)(=O)c1ccc(Cl)cc1 | inactive
9 | COCc1c(C(=O)N/N=C/C2CC=CCC2)nnn1-c1nonc1N (centres undefined) | active
10 | COCc1c(C(=O)N/N=C\c2cccnc2)nnn1-c1nonc1N | inactive
11 | Cc1ccc(SCc2c(C(=O)N/N=C/C3CC=CCC3)nnn2-c2nonc2N)cc1 (centres undefined) | inactive
12 | Cc1ccc(-c2csc(NCCc3nc4cc(Cl)c(Cl)cc4n3CCOCCO)n2)cc1 | inactive
13 | Cc1ccc(-c2csc(N3CCN(c4cc5c(cc4Cl)nc(-c4ccncc4)n5CCOCCO)CC3)n2)cc1 | active
14 | CCCn1c(C2CCCN2c2nc(-c3ccc(C)cc3)cs2)nc2cc(Cl)c(N3CCCCC3)cc21 (centres undefined) | inactive
15 | COc1ccc(Cl)cc1NC(=O)CN(C)C(=O)c1cc(-c2cccs2)nn1-c1ccccc1 | inactive
16 | COc1cc2ccccc2cc1C(=O)Nc1ccncc1 | inactive
17 | CCc1nnc(NS(=O)(=O)c2ccc(NC(=O)c3cccc(OC(F)(F)C(F)F)c3)cc2)s1 | inactive
18 | CC1(C)O[C@H]2CC(=O)OCC23[C@H]2CC[C@@]4(C)[C@H](c5ccoc5)OC(=O)[C@H]5O[C@]54[C@]2(C)C(=O)C[C@@H]13 (some centres undefined) | inactive
19 | CCCNC(=O)c1ccc(N2CCC3(CC2)CC(c2cccc(Br)c2)=NO3)c(NC(=O)c2ccco2)c1 | inactive
20 | Cc1cccc(N=C2SC(C)CN2C(=O)CN2C(=O)NC3(CCCC3)C2=O)c1 (centres undefined) | inactive
21 | CC(=O)NCC(O)c1ccc([N+](=O)[O-])cc1 (centres undefined) | inactive
22 | O=C(CC(c1ccccc1)c1ccccc1)NCC(O)c1ccc([N+](=O)[O-])cc1 (centres undefined) | active
23 | O=C(NCC(O)c1ccc([N+](=O)[O-])cc1)C1CCCCC1 (centres undefined) | inactive
24 | Cc1ccc(OCC(=O)Oc2ccccc2[N+](=O)[O-])cc1 | inactive
25 | Cc1cc(C)c(C)c(S(=O)(=O)N2CCN(C(=O)c3ccc4c(=O)n5c(nc4c3)CCC5)CC2)c1C | inactive

Row | SMILES | outcome
26 | COc1ccc(CCNC(=S)N2CCN(S(=O)(=O)c3ccc(F)cc3)CC2)cc1 | inactive
27 | CC(=O)C12CC(C)=C(C)CC1CC1C3CCC4=CC(=O)CCC4(C)C3CCC12C (centres undefined) | inactive
28 | CSc1nsc(NC(=O)Nc2ccccc2)n1 | inactive
29 | CCN(Cc1ccccc1)C(=O)Cc1ccc(OC)c(S(=O)(=O)N2CCOCC2)c1 | inactive
30 | O=C(COc1coc(CN2CCN(c3ccccc3)CC2)cc1=O)Nc1ccccc1F | inactive
31 | COCCCN(C(=O)CSCc1ccc(C)cc1)c1c(N)n(Cc2ccccc2)c(=O)[nH]c1=O | inactive
32 | COc1ccc(N2CCN(S(=O)(=O)c3cc4c5c(c3)C(C)C(=O)N5CCC4)CC2)cc1 (centres undefined) | inactive
33 | O=C(Nc1ncccc1O)c1ccc(S(=O)(=O)N2CCCCCC2)cc1 | inactive
34 | COc1cc(C2C(C(=O)c3cccs3)=C(O)C(=O)N2CCN2CCOCC2)ccc1OCCC(C)C (centres undefined) | inactive
35 | Cc1ccc2nc(SCC(=O)N3CC(C)OC(C)C3)nc(=O)n2c1 (centres undefined) | inactive
36 | Cc1cccc(C)c1NC(=O)CNC(=O)c1c(C)nn(-c2ccccc2)c1C | inactive
37 | CCc1noc(C)c1C(=O)N1CCCSC1=Nc1ccccc1OC | inactive
38 | CCCCn1c(N)c(N(CC(C)C)C(=O)C2CSC3(C)CCC(=O)N23)c(=O)[nH]c1=O (centres undefined) | inactive
39 | COc1ccc(CNC(=O)COC(=O)CCS(=O)(=O)c2ccc(C)cc2)cc1OC | inactive
40 | Cc1c(NC(=O)C(C)Oc2cccc(Cl)c2)c(=O)n(-c2ccccc2)n1C (centres undefined) | inactive
41 | O=C(NC1CCCCC1)c1ccc(-c2ccc(Cl)cc2)o1 | inactive
42 | CCOc1ccc(C(C)=O)cc1COC(=O)CNC(=O)c1cccs1 | inactive
43 | O=C(COc1coc(CN2CCN(c3ccccc3F)CC2)cc1=O)N1CCc2ccccc21 | inactive
44 | O=c1[nH]c(/C=C/c2cccc(Br)c2)nc2ccccc12 | inactive
45 | COc1ccc(NC(=O)CN(C)C(=O)c2ccc(COc3ccccc3)o2)cc1 | inactive
46 | Cc1ccc(S(=O)(=O)N2CCOCC2)cc1C(=O)Nc1ccccc1N1CCCC1 | inactive
47 | COc1ccc([C@@H]2[C@@H]3C(=O)N(C(C)(C)C)C(=O)[C@@H]3[C@]3(Cc4ccccc4)C(=O)N(c4cccc(Br)c4)C(=O)N23)cc1 | inactive
48 | Cc1noc(C)c1C(=O)NCCc1ccc(S(N)(=O)=O)cc1 | inactive
49 | CCCNC(=O)c1c(N)n(-c2ccc(S(N)(=O)=O)cc2)c2nc3ccccc3nc12 | active
50 | CCOC(=O)c1c(C)c(C(=O)NCCc2ccc(S(N)(=O)=O)cc2)c(C)n1CC | inactive

Row | SMILES | outcome
51 | CN(C)C(CNC(=O)c1cccc(S(=O)(=O)Nc2ccc(Br)cc2)c1)c1ccco1 (centres undefined) | inactive
52 | COc1ccc(N2CC(C(=O)NCCN3C(=O)S/C(=C\c4cccnc4)C3=O)CC2=O)c(OC)c1 (centres undefined) | inactive
53 | CC1(C)C/C(=N/Nc2ccc([N+](=O)[O-])cc2[N+](=O)[O-])C(C)(C)O1 | inactive
54 | COc1ccc(C(CNC(=O)c2ccc(NS(=O)(=O)c3ccc(F)c(C)c3)cc2)N(C)C)cc1 (centres undefined) | inactive
55 | CCOC(=O)c1cnc2nc(SCc3ccccc3Cl)[nH]n2c1=O | inactive
56 | CCOC(=O)c1cc(C(C)C)sc1NC(=O)COC(=O)c1nccnc1N | inactive
57 | Cc1nc2ccccc2c(=O)n1-c1ccc(NS(=O)(=O)c2ccc(F)cc2F)cc1 | inactive
58 | O=C(CNC(=O)c1ccccc1Br)NCCSc1ccc(Br)cc1 | inactive
59 | COc1ccc(-c2oc3ncnc(NCCCO)c3c2-c2ccc(OC)cc2)cc1 | inactive
60 | COc1ccc(-c2oc3ncn(Cc4ccco4)c(=N)c3c2-c2ccc(OC)cc2)cc1 | active
61 | N=c1c2c(-c3ccccc3)c(-c3ccccc3)oc2ncn1Cc1ccco1 | inactive
62 | CCCCn1c(N)c(N(CCOC)C(=O)COc2c(C)cccc2C)c(=O)[nH]c1=O | inactive
63 | CCCCOCCCNC(=O)c1ccccc1OCC | inactive
64 | COc1ccc(CCNC(=O)c2ccccc2OCc2ccccc2)cc1 | inactive
65 | CCCOc1ccccc1C(=O)NCCCC(=O)O | active
66 | O=C(Nc1ccc2nc3n(c(=O)c2c1)CCCC3)c1ccc(Cl)nc1 | inactive
67 | O=C(Nc1ccc(S(=O)(=O)N2CCCCC2)cc1)C1CCN(C(=O)c2ccc(F)cc2)CC1 | inactive
68 | CC1(C)CC(N(Cc2ccccc2)C(=O)Cc2ccccc2)CCO1 (centres undefined) | inactive
69 | O=C(O)CCC(=O)N(Cc1cccs1)Cc1cccs1 | inactive
70 | CC(=O)N(Cc1cccs1)C1CCOC(C)(C)C1 (centres undefined) | active
71 | COc1ccccc1CNC(=O)CSc1nc(=O)n(Cc2ccncc2)c2c1CCC2 | inactive
72 | Cc1ccccc1C(=O)NCC(c1ccco1)N1CCc2ccccc21 (centres undefined) | inactive
73 | O=C(NCCS(=O)(=O)N1CCN(c2ccc(F)cc2)CC1)c1ccc2c(c1)OCO2 | inactive
74 | N#CCCN(C(=O)COC(=O)c1ccc(S(=O)(=O)N2CCCCCC2)cc1)c1ccccc1 | inactive
75 | Cc1ccccc1OCC(=O)Nc1ccc2c(c1)ncn2C | inactive

Row | SMILES | outcome
76 | COc1cc(NC(=O)CSC(=S)N2CCCC2)c(OC)cc1Cl | inactive
77 | O=C(O)c1ccc(/C=N/NC(=O)c2ccc(Br)cc2)cc1 | inactive
78 | CN(C)c1ccc(/C=N/NC(=O)c2ccc(Cn3cc(Br)cn3)o2)cc1 | inactive
79 | CN(C)c1ccc(/C=N/NC(=O)C(O)c2ccc(Br)cc2)cc1 (centres undefined) | active
80 | COc1ccc(S(=O)(=O)N2CCCCC2)cc1NC(=O)c1cc([N+](=O)[O-])ccc1N1CCOCC1 | inactive
81 | CC1(c2ccc(Cl)cc2Cl)NC(=O)N(CC(=O)Nc2cccnc2Cl)C1=O (centres undefined) | inactive
82 | COc1ccc(C(CNC(=O)c2cccc(S(=O)(=O)Nc3ccccc3Cl)c2)N2CCOCC2)cc1 (centres undefined) | inactive
83 | O=C(CCC1CCCCC1)Nc1cc(C(F)(F)F)ccc1N1CCOCC1 | inactive
84 | O=C(CN1CCOCC1)Nc1cccc([N+](=O)[O-])c1 | inactive
85 | Cc1ccc(S(=O)(=O)CC(=O)Nc2sc(C)c(C)c2C(N)=O)cc1 | inactive
86 | Cc1ccc(OCc2nc3ccccc3n2C)cc1 | inactive
87 | CCCCCCCCCCOC(=O)Cn1c(COc2cccc(OC)c2)[n+](C)c2ccccc21 | active
88 | CCn1c(=N)n(CC(=O)c2cccc(OC)c2)c2ccccc21 | inactive
89 | CCCCOC(=O)Cn1c(=N)n(CCN(CC)CC)c2ccccc21 | inactive
90 | COc1cccc(OCC(=O)Nc2ccccc2C(N)=O)c1 | inactive
91 | CCCCCCCCCCOC(=O)Cn1c(COc2ccc(C)cc2)[n+](C)c2ccccc21 | active
92 | Cc1ccc(CC(=O)N(C)CC(=O)N(CC(C)C)c2c(N)n(CC(C)C)c(=O)[nH]c2=O)cc1C | inactive
93 | Cc1ccc(Cc2nnc(SCC(=O)Nc3ccccc3C)[nH]c2=O)cc1 | inactive
94 | Cc1cccc(C)c1OCC(=O)NC(Cc1c[nH]c2ccccc12)C(=O)O (centres undefined) | inactive
95 | CC(=O)NC(Cc1c[nH]c2ccccc12)C(=O)O (centres undefined) | active
96 | CC(=O)NC(Cc1c[nH]c2ccccc12)C(=O)NCCc1ccccc1 (centres undefined) | inactive
97 | COc1ccccc1CCC(=O)NNC(=O)c1ccncc1 | inactive
98 | O=C(COC(=O)CCOc1ccccc1)Nc1cc(S(=O)(=O)N2CCCCC2)ccc1Cl | inactive
99 | CCN(CC)c1ccc(NC(=O)c2ccc(=O)[nH]c2)cc1S(=O)(=O)Nc1ccc(OC)cc1 | inactive
